# The source made the active and inactive calls. Rule for the calls: active = hit-call score of the fitted dose curve at least 0.9, where 1 is the maximum; inactive = score below 0.9.
# Assay: CCTE_Simmons_MITO_inhib_resp_rate: CCTE's HepG2 Seahorse XF Respirometric Screening Assay at Inhibited Respiratory State [full ETC block], Simmons Lab (AID 2284006)
# Details: actives raise or lower the signal
# Description: CCTE_Simmons_MITO is cell-based, respirometric assay using HepG2 cells and a Seahorse XF Analyzer to measure oxygen consumption rates over four temporal phases spanning a total of 72 minutes: pre-injection (pre-treatment), basal (following test compound injection), maximal (following FCCP uncoupler injection), and inhibited (following rotenone/antimycin A injection)CCTE_Simmons_MITO_inhib_resp_rate is one of 4 assay components calculated from the CCTE_Simmons_MITO assay. It is designed to make measurements of inhibited respiration using a form of respirometric reporter, as detected with […] signals by Seahorse XF96 technology. Data from the assay component CCTE_Simmons_MITO_inhib_resp_rate was analyzed at the endpoint, CCTE_Simmons_MITO_inhib_resp_rate_OCR, with bidirectional fitting relative to DMSO as the negative control and baseline of activity. Using a type of respirometric reporter, measures of inhibited respiration for gain or loss-of-signal activity can be used to understand cellular oxygen consumption as it relates to cellular respiration. To generalize the intended target to other relatable targets, this assay endpoint is annotated to the mitochondria intended target family, where the subfamily is respiration.
# Test chemicals were administered as a titrated series of 7 concentrations from 125 nM up to 100 uM [final] prior to kinetic endpoint detection at 6 minute intervals [3 min mix followed by 3 minutes measure] for 72 minutes. Three biological replicates of technical singles were run for every chemical concentration tested. Dimethylsulfoxide [DMSO] was used as the vehicle control. The electron transport chain inhibitor fenpyroximate was used as the positive control for decreased basal respiration and was administered as a titrated series of 6 concentrations from 250 nM up to 2.75 uM [final] with technical triplicates for the top concentration only. The uncoupler 2,4-dintirophenol was used as the positive control for increased basal respiration and was administered as a titrated series of 6 concentrations from 938 nM up to 40 uM [final] with technical triplicates for the top concentration only. A Seahorse XF Analzyer is required to measure the response.
Structure (SMILES),outcome,AC50
N#Cc1c[nH]cc1-c1cccc2c1OC(F)(F)O2,inactive,–
CO/N=C(/C1=NOCCO1)c1ccccc1Oc1ncnc(Oc2ccccc2Cl)c1F,–,6.67 µM (active)
COCC(=O)N(c1c(C)cccc1C)C(C)C(=O)OC (stereo unspecified),inactive,–
CC(C)N1C(=O)N(c2ccccc2)CSC1=NC(C)(C)C,inactive,–
O=C1C2CC=CCC2C(=O)N1SC(Cl)(Cl)Cl (stereo unspecified),inactive,–
Cc1c(COC(=O)[C@@H]2[C@H](/C=C(\Cl)C(F)(F)F)C2(C)C)cccc1-c1ccccc1,inactive,–
COCC(C)N(C(=O)CCl)c1c(C)csc1C (stereo unspecified),inactive,–
Cn1c(-c2ccccc2)cc(-c2ccccc2)[n+]1C,inactive,–
Nc1c(Cl)c(F)nc(OCC(=O)O)c1Cl,inactive,–
CCCCC(O)(Cn1cncn1)c1ccc(Cl)cc1Cl (stereo unspecified),inactive,–
CCN(CC)c1nc(C)cc(OP(=S)(OC)OC)n1,inactive,–
CC1(C)C(C=C(Cl)Cl)C1C(=O)OC(C#N)c1cccc(Oc2ccccc2)c1 (stereo unspecified),inactive,–
CCSC(=O)N1CCCCCC1,inactive,–
CCNP(=S)(OC)O/C(C)=C/C(=O)OC(C)C (stereo unspecified),inactive,–
COc1ccc(-c2ccccc2)cc1NNC(=O)OC(C)C,inactive,–
CCCCC(C#N)(Cn1cncn1)c1ccc(Cl)cc1 (stereo unspecified),inactive,–
Cc1ccc(N=CN(C)C=Nc2ccc(C)cc2C)c(C)c1,inactive,–
CCOP(=O)(OCC)Oc1nc(Cl)c(Cl)cc1Cl,inactive,–
CC(C)(C)C(=O)C(Oc1ccc(Cl)cc1)n1cncn1 (stereo unspecified),inactive,–
CC(C)=CC1C(C(=O)OCc2coc(Cc3ccccc3)c2)C1(C)C (stereo unspecified),inactive,–
CCOP(=S)(OCC)Oc1nc(Cl)n(C(C)C)n1,inactive,–
